# Results filed as inconclusive are left out. Where a call stands in place of a potency, no number is given. Calls of active or inactive are those of the source. Unless noted, calls come from the whole dose curve; as a rule, active = well fitted curve in the direction sought with a large enough effect in the repeat runs; inconclusive = weak or mixed curves; inactive = no such curve, though single readings can be large; an effect the other way counts as inactive or inconclusive.
# What was measured:
# [1] = qHTS assay to identify small molecule agonists of the NFkB signaling pathway (AID 1159509; active = well fitted curve in the direction sought with a large enough effect in the signal ratio in the repeat runs, not every such curve was filed as active; the % refers to the signal ratio; note: series mostly up to about 61 µM)
# Method in brief: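 Readout: FRET fluorescence, 405 nm excitation, 460/530 nm emission; beta-lactamase expression disrupts FRET. Cells: ME-180 stably carrying NF-kB-driven bla reporter. Compound exposure 5 hr, 37 C, 5% CO2.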
# [2] = qHTS assay to identify small molecule agonists of the NFkB signaling pathway - cell viability counter screen (AID 1159515; calls by dose curve; note: series mostly up to about 61 µM; nearly all actives have a fitted effect of over 55% in size)
# Method in brief: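 Tox21 library compounds were tested for cytotoxicity against NFkB-bla ME-180 cells during a 5 hr exposure at 37 C. CellTiter-Glo luminescence served as the viability read-out.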
# [3] = qHTS assay to identify small molecule agonists of the endoplasmic reticulum stress response signaling pathway (AID 1159516; active = well fitted activation curve with a large enough effect in the signal ratio in the repeat runs, not every such curve was filed as active; the % refers to the signal ratio)
# Method in brief: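 Fluorescence at 460 and 530 nm (405 nm excitation) reports beta-lactamase from an ER stress response element in HeLa cells treated 5 hr at 37 C.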
# [4] = qHTS assay to identify small molecule antagonists of the retinoid-related orphan receptor gamma (ROR-gamma) signaling pathway - cell viability counter screen (AID 1159520); note: nearly all actives have a fitted effect of over 50% in size; note: potency is the fitted concentration of half-maximal effect
# Method in brief: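 Tet-on ROR gamma CHO cells (1,000/well) were plated 4 hr, given compounds in DMSO for 2 hr at 37 C, then induced with 1 uM final doxycycline for 16 hr. Viability was read as ATP by CellTiter-Glo luminescence after 30 min.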
# [5] = molecular target: Nuclear receptor ROR-gamma (Homo sapiens) (UniProt P51449); assay: qHTS assay to identify small molecule antagonists of the retinoid-related orphan receptor gamma (ROR-gamma) signaling pathway (AID 1159521; note: nearly all actives have a fitted effect of over 50% in size; note: potency is the fitted concentration of half-maximal effect)
# Method in brief: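 Cells were plated, rested 4 h at 37 C, exposed to compounds for 2 h, then given 1 uM final doxycycline hyclate to induce RORγ expression. After 16 h, ONE-Glo luminescence from the ROR response element reporter was measured.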
# [6] = qHTS assay to identify small molecule agonists of the AP-1 signaling pathway - cell viability counter screen (AID 1159525; calls by dose curve; note: nearly all actives have a fitted effect of over 55% in size)
# Method in brief: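 Each titration point was normalised to DMSO and tetra n-octyl ammonium bromide controls. The read was Cell Titer Glo luminescence after 30 min at RT, following 5 h compound exposure of ME-180 AP-1-bla cells at 37 °C.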
# [7] = qHTS assay to identify small molecule agonists of the AP-1 signaling pathway (AID 1159526; calls by dose curve)
# [8] = molecular target: Retinoic acid receptor RXR-alpha (Homo sapiens) (UniProt P19793); assay: qHTS assay to identify small molecule agonists of the RXR signaling pathway (AID 1159527; calls by dose curve; note: nearly all actives have a fitted effect of over 35% in size; note: potency is the fitted concentration of half-maximal effect)
# Chain of Retinoic acid receptor RXR-alpha (Homo sapiens) (P19793 whole entry, looked up): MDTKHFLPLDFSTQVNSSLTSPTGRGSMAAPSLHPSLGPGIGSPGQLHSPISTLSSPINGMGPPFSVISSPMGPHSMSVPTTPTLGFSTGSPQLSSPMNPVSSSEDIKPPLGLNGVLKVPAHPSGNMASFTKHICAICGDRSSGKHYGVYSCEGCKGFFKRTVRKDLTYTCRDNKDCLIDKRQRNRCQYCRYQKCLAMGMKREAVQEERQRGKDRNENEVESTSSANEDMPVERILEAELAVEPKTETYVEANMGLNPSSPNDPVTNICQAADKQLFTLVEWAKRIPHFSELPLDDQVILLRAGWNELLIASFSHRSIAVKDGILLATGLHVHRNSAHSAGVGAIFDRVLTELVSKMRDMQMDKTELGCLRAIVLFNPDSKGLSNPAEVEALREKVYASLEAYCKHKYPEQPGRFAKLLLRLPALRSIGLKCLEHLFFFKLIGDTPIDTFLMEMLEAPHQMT
# Method in brief: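 Cells plated at 2,000/well, rested 5 hr at 37 C, pin-dosed with DMSO compound solutions, incubated 16 hr, then loaded with B/G FRET substrate for 2 hr at RT before dual-emission fluorescence reading.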
# [9] = qHTS assay to identify small molecule agonists of the RXR signaling pathway - cell viability counter screen (AID 1159529);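 note: HEK 293T cells carrying an RXR-alpha UAS beta-lactamase reporter; series mostly up to about 77 µM; nearly all actives have a fitted effect of over 50% in size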
# Method in brief: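 Steps: seed RXR-alpha-UAS-bla HEK 293T cells in assay medium containing 2% charcoal-stripped FBS; incubate 5 hr; add compounds in DMSO; incubate 16 hr at 37 C; after the bla read, add CellTiter-Glo and read luminescence at 30 min.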
# [10] = qHTS assay to identify small molecule antagonists of the retinoid acid receptor (RAR) signaling pathway - cell viability counter screen (AID 1159551); note: nearly all actives have a fitted effect of over 35% in size
# Method in brief: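 In this counter screen, the RARE-luciferase line C3RL4 was exposed for 6 h at 37 C and 5% CO2 to compounds with retinol at 1 uM final. Cellular ATP, read by luminescence, served as the viability measure.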
# [11] = qHTS assay to identify small molecule antagonists of the vitamin D receptor (VDR) signaling pathway - cell viability counter screen (AID 743225); note: nearly all actives have a fitted effect of over 50% in size; note: potency is the fitted concentration of half-maximal effect
# Method in brief: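 HEK293T VDR-bla; cpd + 1a,25-(OH)2D3 3 nM final, 16 h 37C/5% CO2; B/G FRET substrate 2 h RT; then CellTiter-Glo 30 min RT, luminescence.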
# [12] = qHTS assay to identify small molecule agonists of the endoplasmic reticulum stress response signaling pathway - cell viability counter screen (AID 1159517; calls by dose curve)
# Method in brief: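 Cytotoxicity of test compounds toward ESRE-bla HeLa cells was assessed after 5 hr exposure. The luminescent CellTiter-Glo signal was measured 30 min after reagent addition.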
# [13] = qHTS assay to identify small molecule antagonists of the retinoic acid receptor (RAR) signaling pathway (AID 1159552; note: nearly all actives have a fitted effect of over 50% in size; note: potency is the fitted concentration of half-maximal effect)
# Method in brief: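 Retinol at 1 uM final stimulated RARE-luciferase expression in C3RL4 cells exposed to test compounds for 6 hr at 37 C. Reduced luminescence, read 30 min after detection reagent, indicated pathway antagonism.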
# [14] = qHTS assay to identify small molecule agonists of the retinoic acid receptor (RAR) signaling pathway (AID 1159553); note: potency is the fitted concentration of half-maximal effect
# Method in brief: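 In this cell-based screen, 1,000 C3RL4 cells per well were cultured overnight, dosed with test chemicals in DMSO for 6 hr, and assessed for RARE luciferase luminescence.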
SMILES,outcome [1],Potency [2],outcome [3],Potency [4],Potency [5],Potency [6],outcome [7],Potency [8],Potency [9],Potency [10],Potency [11],Potency [12],Potency [13],Potency [14]
CCCCCCCCCCOC(=O)c1ccccc1C(=O)OCCCCCCCCCC,inactive,inactive,inactive,inactive,inactive,inactive,inactive,inactive,inactive,inactive,,,,
CCOS(C)(=O)=O,inactive,inactive,inactive,,,inactive,inactive,,inactive,inactive,inactive,inactive,inactive,inactive
C[C@]12CC[C@H]3[C@@H](CCC4=CC(=O)CC[C@@H]43)[C@@H]1CC[C@@H]2OC(=O)CCC1CCCCC1,inactive,inactive,inactive,inactive,,inactive,inactive,,inactive,inactive,inactive,inactive,,inactive
CCCCc1c(C)nc(NCC)nc1OS(=O)(=O)N(C)C,inactive,inactive,inactive,inactive,,inactive,inactive,,inactive,inactive,inactive,inactive,inactive,inactive
O=C(Nc1ccccc1)Nc1ccnc(Cl)c1,inactive,inactive,inactive,,,inactive,,,,inactive,,inactive,inactive,
COc1ccc(-c2ccccc2)cc1NNC(=O)OC(C)C,inactive,inactive,inactive,,,inactive,inactive,,,inactive,51 µM (active),inactive,inactive,inactive
Cc1c(F)c(F)c(COC(=O)C2C(/C=C(\Cl)C(F)(F)F)C2(C)C)c(F)c1F (stereo unspecified),inactive,inactive,inactive,inactive,,inactive,inactive,,inactive,inactive,inactive,inactive,,inactive
Cn1sc(Cl)cc1=O,inactive,inactive,inactive,61.1 µM (active),,inactive,,inactive,inactive,inactive,,inactive,inactive,inactive
Cl/C=C\C[N+]12CN3CN(CN(C3)C1)C2,inactive,inactive,inactive,,inactive,inactive,inactive,inactive,,inactive,inactive,inactive,,
CC(c1ccc(O)cc1)(c1ccc(O)cc1)c1ccc(O)cc1,inactive,inactive,inactive,inactive,,,,inactive,,inactive,inactive,inactive,61.1 µM (active),inactive
CCCCC(O)(Cn1cncn1)c1ccc(Cl)cc1Cl (stereo unspecified),inactive,inactive,inactive,,,,,,,,54.9 µM (active),inactive,,
CN(N=O)c1ccc([N+](=O)[O-])cc1,inactive,inactive,inactive,inactive,inactive,inactive,inactive,inactive,inactive,inactive,,,inactive,inactive
C=CCOC(C)=O,inactive,inactive,inactive,inactive,,inactive,inactive,,inactive,inactive,inactive,,inactive,75.9 µM (active)
C=CCCl,inactive,inactive,inactive,,,inactive,inactive,inactive,inactive,inactive,inactive,,inactive,inactive
NCCCNCCCN,inactive,inactive,inactive,inactive,,inactive,inactive,,,inactive,49.7 µM (active),,,
O=C(O)COc1ccc(Cl)cc1,inactive,inactive,inactive,inactive,,inactive,inactive,,,inactive,inactive,,inactive,inactive
O=S(=O)(Cl)c1ccccc1,inactive,inactive,,inactive,,inactive,inactive,inactive,inactive,inactive,,inactive,inactive,inactive
O=C(O)C(F)(F)C(F)(F)C(F)(F)C(F)(F)C(F)(F)C(F)(F)C(F)(F)C(F)(F)C(F)(F)C(F)(F)F,inactive,inactive,,inactive,inactive,inactive,inactive,11.6 µM (active),inactive,inactive,,inactive,inactive,inactive
[O-][Cl+]O,inactive,inactive,,inactive,inactive,inactive,inactive,,inactive,inactive,inactive,inactive,inactive,inactive
O=C1NCN(c2ccccc2)C12CCN(CCCOc1ccc(F)cc1)CC2,inactive,inactive,,inactive,23.7 µM (active),inactive,,,,inactive,inactive,inactive,,
CN1C(=O)NC(=O)C(C)(C2=CCCCC2)C1=O (stereo unspecified),inactive,inactive,,inactive,inactive,inactive,inactive,inactive,inactive,inactive,,inactive,inactive,inactive
CCBr,inactive,inactive,inactive,,inactive,inactive,inactive,inactive,inactive,,inactive,,inactive,inactive
O=C1CN=C(c2ccccc2)c2cc(Cl)ccc2N1CC1CC1,inactive,inactive,inactive,inactive,inactive,inactive,inactive,,inactive,inactive,inactive,,inactive,inactive
CCC(Cl)CCl (stereo unspecified),inactive,inactive,,inactive,inactive,inactive,inactive,inactive,inactive,inactive,inactive,inactive,inactive,inactive
